This is a sample that favours compounds with a hit; in the whole collection about 0.95% have one here.
Tb PYK inh – T. brucei pyruvate kinase inhibition; Q57TT1; TbPYK enzyme, Kinase-Glo Plus ATP luminescence, 45 min; Potency, µM (highest dose often 76.8 µM), for inactives: top-dose activity, negative = inhibition, most hits filed as inhibitors; 410,000 compounds, 0.12% hits; AID 624173; note: nearly all actives have a fitted effect of over 50% in size
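In this concentration-response screen, enzyme-free wells defined baseline while DMSO plates tracked drift. Each reaction combined TbPYK, substrate, compound and 130 uM ADP for 45 min at room temperature. Kinase-Glo Plus luminescence gave the signal.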
RE007 growth inh – less growth of the S. pombe RE007 Vpr strain; S. pombe RE007 Vpr strain, BacTiter-Glo ATP luminescence, 24 h; Potency, µM (titrated, usually from 92.2 µM), for the others: top-dose activity change, negative = less growth, most hits filed as inhibitors; 360,000 compounds, 0.21% hits; AID 651644; active = well fitted falling curve with a large enough effect; inconclusive = small, poorly fitted or top-dose-only effect; inactive = no such curve, though single readings can be large or run the other way; note: nearly all actives have a fitted effect of over 50% in size
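Fission yeast strain RE007, carrying one chromosomally integrated HIV-1 vpr copy, was seeded at OD 0.01 in PMG+AL medium with 23 nL pinned compound. After 24 h at 30 °C and 99% humidity, viability was read by BacTiter-Glo luminescence.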
LmPK inhibitor – inhibitors of Leishmania mexicana pyruvate kinase; purified LmPK, Kinase-Glo ATP luminescence, 1 h; Potency, µM (top dose mostly 57.5 µM), for inactives: top-dose activity change, negative = inhibition, usual class: inhibitors; AID 1721; 290,000 compounds, 0.37% hits
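qHTS format; LmPK 0.1 nM; substrates PEP 0.5 mM and ADP 0.1 mM. One-hour room-temperature incubation, then coupled luciferase luminescence; 0.5 nM enzyme wells mark activation.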
Giardia FBPA inh – Giardia lamblia aldolase inhibition. A8B2U2. purified Giardia FBPA. Potency, µM (series often up to 59.6 µM), for inactives: at the highest dose activity, negative = inhibition, most hits filed as inhibitors. 290,000 compounds, 0.71% hits; note: nearly all actives have a fitted effect of over 55% in size
Target sequence (A8B2U2 whole entry, looked up): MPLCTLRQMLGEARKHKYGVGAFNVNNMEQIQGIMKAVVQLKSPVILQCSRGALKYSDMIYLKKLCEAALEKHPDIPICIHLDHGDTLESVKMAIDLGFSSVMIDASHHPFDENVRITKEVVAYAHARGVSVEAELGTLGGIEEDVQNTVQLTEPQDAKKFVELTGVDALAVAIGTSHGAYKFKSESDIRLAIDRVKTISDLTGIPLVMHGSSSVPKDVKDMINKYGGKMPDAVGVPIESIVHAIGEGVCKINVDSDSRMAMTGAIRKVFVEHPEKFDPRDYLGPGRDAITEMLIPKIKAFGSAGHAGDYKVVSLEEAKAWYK
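Giardia FBPA (40 nM reagent) was preincubated 10 min at RT with compound (up to 57.5 uM final), then substrate plus GAPDH/TPI/NAD/arsenate coupling system with diaphorase/resazurin was added; resorufin fluorescence (525/598 nm) was read after 20 min.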
An asterisk follows results filed as active; ! = not active in a repeat; [ ] = remark or other dose. Unless noted, calls come from the whole dose curve; as a rule, active = well fitted curve in the direction sought with a large enough effect; inconclusive = small, poorly fitted or top-dose-only effect, or another doubt; inactive = no such curve, though single readings can be large; an effect the other way counts as inactive or inconclusive. % is set by controls: 0 for no effect and ±100 for the full control effect; potency is the fitted concentration of half-maximal effect.

Screening CC(C)(C)OC(=O)NCC1CCN(S(=O)(=O)Cc2ccccc2)CC1 returned Tb PYK inh -5%, RE007 growth inh 14%, LmPK inhibitor 4% and Giardia FBPA inh 5%.
For CCCCCCC(=O)N(O)C1CC(=O)N(c2ccc(Cl)cc2)C1=O (stereo unspecified) the results were Tb PYK inh -24%, RE007 growth inh 4µM*, LmPK inhibitor -25% and Giardia FBPA inh -16%.
Screening COc1ccccc1NC(=O)N1CCCC1C(=O)NCc1ccccc1Cl (stereo unspecified) returned Tb PYK inh -1%, RE007 growth inh 0%, LmPK inhibitor 2% and Giardia FBPA inh 0%.
`O=[N+]([O-])c1ccccc1/C=N/n1c(C2CCCCC2)n[nH]c1=S` gave Tb PYK inh inconclusive, RE007 growth inh 27%, LmPK inhibitor -19% and Giardia FBPA inh -2%.
`Fc1ccccc1-c1n[nH]c(=S)n1/N=C/c1c[nH]c2ccccc12` gave Tb PYK inh inconclusive, RE007 growth inh 1%, LmPK inhibitor 10µM* and Giardia FBPA inh 0%.
`O=c1c2ccccc2sn1-c1ccc(F)cc1` gave Tb PYK inh 8.9µM* and RE007 growth inh 5.6µM*.
Oc1cccc2ccc(/C=C/c3cccs3)nc12 was read as Tb PYK inh -9%, RE007 growth inh inconclusive, LmPK inhibitor 22µM* and Giardia FBPA inh -13%.
CC(C)(C)OC(=O)NCC12C=CC(O1)C1C(=O)N(Cc3ccccc3)C(=O)C12 (stereo unspecified) was read as Tb PYK inh -2%, RE007 growth inh 45µM*, LmPK inhibitor -3% and Giardia FBPA inh 3%.
For CN(C)c1c([N+](=O)[O-])cc(N2C(=O)C=CC2=O)cc1[N+](=O)[O-] the results were Tb PYK inh 7.9µM* and RE007 growth inh 27%.
Screening COCCCNC(=O)COC(=O)c1ccc(-c2nc3ccccc3s2)s1 returned Tb PYK inh 1%, RE007 growth inh -2%, LmPK inhibitor -8% and Giardia FBPA inh 3%.
Screening Fc1ccc(-c2n[nH]c(=S)n2Cc2ccccc2)cc1 returned Tb PYK inh inconclusive, RE007 growth inh 12%, LmPK inhibitor -27% and Giardia FBPA inh 21%.
`Cc1cc(=O)n2nc(N3CCCC(C(=O)NC4CCC(C)CC4)C3)sc2n1` (stereo unspecified) gave Tb PYK inh 2%, RE007 growth inh -3% and LmPK inhibitor 1%.
Cc1ccc(/C=N/n2c(-c3ccco3)n[nH]c2=S)cc1 was read as Tb PYK inh inconclusive, RE007 growth inh -14%, LmPK inhibitor -2% and Giardia FBPA inh 4%.
For COC(=O)C1CCN(C2CN(Cc3ccc(C)cc3)S(=O)(=O)C2)CC1 (stereo unspecified) the results were Tb PYK inh 2% and RE007 growth inh 1%.
Screening Cc1nc2nc(-c3ccccc3)cn2nc1C returned Tb PYK inh -23%, RE007 growth inh -9%, LmPK inhibitor 13µM* and Giardia FBPA inh 1%.
`CCCCn1c(=S)[nH]c2c(=O)n(C)c(=O)n(C)c21` gave Tb PYK inh inconclusive and RE007 growth inh -10%.
`CCCCCCC(O)C/C=C\CCCCCCCC(=O)O` (stereo unspecified) gave Tb PYK inh 5%.
`N#C/C(=C\c1cc(O)c(O)c(O)c1)C(N)=O` gave Tb PYK inh inconclusive, RE007 growth inh 1%, LmPK inhibitor 4% and Giardia FBPA inh 5µM*.
CS(=O)(=O)c1ccc(N)c(SSc2cc(S(C)(=O)=O)ccc2N)c1 was read as Tb PYK inh 3.5µM* and RE007 growth inh 7%.
CC(Oc1cccc(Cl)c1)C(=O)Nc1nc(-c2ccccn2)cs1 (stereo unspecified) was read as Tb PYK inh -5% and RE007 growth inh 45µM*.
`CCc1cc2cc(C)cc(C)c2[nH]c1=S` gave Tb PYK inh 11µM*, RE007 growth inh 33%, LmPK inhibitor inconclusive and Giardia FBPA inh -7%.
For COc1ccc(-c2nc3sc(CCNC(=O)c4cc(Cl)ccc4OC)c(C)n3n2)cc1 the results were Tb PYK inh -3%.
For Cc1ccc(C(=O)O/N=C(\N)c2ccccn2)cc1 the results were Tb PYK inh inconclusive, RE007 growth inh inconclusive, LmPK inhibitor 14µM* and Giardia FBPA inh 6%.
For O=C1c2sc3nc4n(c(=O)c3c2CCC1Br)CCCCC4 (stereo unspecified) the results were Tb PYK inh inconclusive, RE007 growth inh 2%, LmPK inhibitor 28µM* and Giardia FBPA inh 20µM*.
Screening Cc1[nH]n(-c2ccccc2)c(=O)c1C(c1cc(Cl)ccc1O)c1c(C)[nH]n(-c2ccccc2)c1=O returned Tb PYK inh 0%.
`Cc1ccc(NC(=S)Nc2cccc3cnccc23)cc1` gave Tb PYK inh -18%, RE007 growth inh -13%, LmPK inhibitor -10% and Giardia FBPA inh inconclusive.
Screening CC(=O)C(Sc1nccc(-c2cccs2)n1)C(C)=O returned Tb PYK inh -1%, RE007 growth inh inconclusive, LmPK inhibitor -4% and Giardia FBPA inh 18µM*.
For S=c1[nH]nc(-c2ccccc2Cl)n1Cc1ccccc1 the results were Tb PYK inh 6.3µM*, RE007 growth inh 4%, LmPK inhibitor -5% and Giardia FBPA inh -2%.
O=C(O)c1cc(-c2ccc3ccccc3n2)nc2ccccc12 was read as Tb PYK inh -6%, RE007 growth inh -2%, LmPK inhibitor -1% and Giardia FBPA inh inconclusive.
`C(=C\n1nnc2ccccc21)/c1ccc[nH]1` gave Tb PYK inh 8% and RE007 growth inh -11%.
Screening O=c1c2cc(F)ccc2sn1-c1ccccc1Cl returned Tb PYK inh 11µM* and RE007 growth inh inconclusive.
`CC(NC(=O)c1noc2c1CCCC2)c1ccccc1` (stereo unspecified) gave Tb PYK inh -6%, RE007 growth inh 35µM*, LmPK inhibitor -4% and Giardia FBPA inh 3%.
`COc1ccc2nc3cccc(OC)c3nc2c1` gave Tb PYK inh -10%, RE007 growth inh inconclusive, LmPK inhibitor -7% and Giardia FBPA inh 1.4µM*.
For N#CC(C#N)=C1NC2(CCCCC2)Cc2ccccc21 the results were Tb PYK inh 3%, RE007 growth inh 30%, LmPK inhibitor 2% and Giardia FBPA inh 16%.
COc1cc(C2CC(=O)N3CN(Cc4ccco4)CSC3=C2C#N)ccc1OCc1ccccc1 (stereo unspecified) was read as Tb PYK inh inconclusive, RE007 growth inh 6%, LmPK inhibitor -7% and Giardia FBPA inh inconclusive.

Bioassay records deposited in PubChem by National Center for Advancing Translational Sciences (NCATS).
